# Hits are enriched below; roughly 11% of the tested compounds scored in any of these assays.
# FLuc inh – firefly luciferase inhibition; P08659; purified firefly luciferase, luminescence, 8 min; Potency, µM (highest dose often 57.1 µM), inactives show at the highest dose activity change, negative = inhibition, most hits filed as inhibitors; 2.2% of 72,000 active; AID 411; note: nearly all actives have a fitted effect of over 40% in size
#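 Compounds were tested as concentration series (qHTS) against purified P. pyralis luciferase with luciferin and 10 uM ATP in 50 mM imidazole pH 7.2, 50 mM KCl, 7 mM MgCl2, 0.01% Tween 20, 0.05% BSA. Luminescence was read after 8 min at ambient temperature.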
# HSD17B inhib – blocks hydroxysteroid 17-beta dehydrogenase activity. Q99714. recombinant HSD17B10, NADH fluorescence kinetic. Potency, µM (top dose mostly 57.1 µM), without a hit: at the top dose activity change, negative = inhibition, hits mostly inhibitors. 7.6% of 75,000 active;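 note: the protocol describes HADH2 (HSD17B10) and not the HSD17B4 of the title; nearly all actives have a fitted effect of over 70% in size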
#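 Enzyme plus compound, 15 min room temperature; substrate mix added (NAD+ 1 mM, beta-hydroxybutyryl-CoA 90 uM final); plates read kinetically for NADH fluorescence. HADH2 was His-tagged, E. coli-derived, 20 nM.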
# HADH2 inhib – HADH2 (human) dehydrogenase inhibition | Potency, µM (top dose mostly 57.1 µM), for the others: at the top dose activity change, negative = inhibition, hits mostly inhibitors | AID 886 | 3.4% of 73,000 active | recombinant HADH2, NADH fluorescence, beta-hydroxybutyryl-CoA; note: nearly all actives have a fitted effect of over 60% in size
# Target sequence (Q99714 whole entry, looked up, one chain of several): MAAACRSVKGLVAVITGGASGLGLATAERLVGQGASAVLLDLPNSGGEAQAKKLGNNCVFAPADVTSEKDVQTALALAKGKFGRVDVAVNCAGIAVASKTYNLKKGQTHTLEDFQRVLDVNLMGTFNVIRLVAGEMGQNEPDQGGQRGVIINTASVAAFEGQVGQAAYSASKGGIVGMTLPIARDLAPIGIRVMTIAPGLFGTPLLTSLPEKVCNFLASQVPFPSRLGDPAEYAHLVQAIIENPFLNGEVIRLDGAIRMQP
#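 His-tagged recombinant enzyme from E. coli, 20 nM, preincubated 15 min RT with compound; reaction started with 1 mM NAD+ and 90 uM beta-hydroxybutyryl-CoA in 100 mM Tris-HCl pH 9.0. NADH fluorescence (ex 360/em 450) read over 4 min; last-minus-first difference.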
# PK Bst – pyruvate kinase (B. stearothermophilus) modulation | purified pyruvate kinase, luminescence ATP production; ribose 5-phosphate activator present at AC10 | Potency, µM | 1.2% of 51,000 active; in the data active = potency below about 11 µM; inconclusive = mostly about 12 µM to 25 µM;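 the screen sought inhibitors and activators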;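 note: scaled between full activation by ribose 5 phosphate and full inhibition by luteolin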
# ALOX15 inhib – inhibitors of human 15-lipoxygenase (ALOX15). purified 15hLO-1, xylenol orange hydroperoxide absorbance. P16050. AID 887. Potency, µM (highest dose often 57.1 µM), for inactives: top-dose activity change, negative = inhibition, most hits filed as inhibitors. 1.4% of 74,000 active; note: nearly all actives have a fitted effect of over 55% in size
#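 Readout: Fe(III)-xylenol orange absorbance, 573-to-405 nm ratio as reaction progress. Enzyme 40 nM purified human 15hLO-1, substrate 50 uM arachidonic acid, 6 min RT after 15 min compound preincubation; Hepes pH 7.5 buffer with Triton X-100.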
# ERK AVP inh – inhibitors of vasopressin-stimulated ERK signaling pathway; 0.99% of 72,000 active; Potency, µM (doses to about 57.5 µM), for the others: at the top dose activity, negative = inhibition, most hits filed as inhibitors; HEK293-V1b, vasopressin-stimulated pERK AlphaScreen; note: nearly all actives have a fitted effect of over 55% in size
#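 qHTS, compounds titrated on V1b-expressing HEK293 cells. Preincubation 30 min at 37C, vasopressin 25 nM for 5 min, lysis 10 min, bead incubation 5 hr at room temperature.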
# Active calls of the source: *; i = inactive; ? = inconclusive; nt = no result given; ! = not confirmed by another sample; [ ] = another dose, or the depositor's remark. Unless noted, calls come from the whole dose curve; as a rule, active = well fitted curve in the direction sought with a large enough effect; inconclusive = small, poorly fitted or top-dose-only effect, or another doubt; inactive = no such curve, though single readings can be large; an effect the other way counts as inactive or inconclusive. Unless noted, % is set by controls: 0 for no effect and ±100 for the full control effect; potency is the fitted concentration of half-maximal effect.
SMILES,FLuc inh,HSD17B inhib,HADH2 inhib,PK Bst,ALOX15 inhib,ERK AVP inh
Cc1cc(NCCCN2CCOCC2)n2nc(C)c(-c3ccc(F)cc3)c2n1,-2%,?,5%,>57,-42%,?
CCCCNc1ncnc2c1cnn2-c1ccc(Cl)cc1,10µM*,?,?,nt,-16%,nt
CC(C)c1nc(N2CCOCC2)c(C#N)c2c1CCCC2,0%,32µM*,123%,>57,-10%,49%
CCOC(=O)c1cc2c(=O)n3cccc(C)c3nc2n(CCOC)c1=NC(=O)c1ccncc1,2%,-19%,?,>57,-1%,-5%
CC[C@H]1NC(=O)c2cc(S(N)(=O)=O)c(Cl)cc2N1,-3%[25.5 µM],?,-13%[25.6 µM],nt,-3%[25.6 µM],12%[25.7 µM]
CN1CCN(C(=O)Nc2cccc3ccccc23)CC1,1%,25µM*,-20%,>57,11%,-10%
COCCNc1ccnc(-c2ccccc2C)n1,0%[2.29 µM],-27%,?,nt,13µM*,3%
CC(Oc1ccc(Cl)cc1Cl)C(=O)Nc1ccc2oc(-c3ccncc3)nc2c1 (configuration not stated),4%,13µM*,?,>57,-16%,-22%
CCc1c2c(nc3cccc(OC)c13)OC(CC)C2 (configuration not stated),nt,32µM*,?,nt,nt,-7%
CN1C(=O)c2oc3ccccc3c(=O)c2C1c1ccncc1 (configuration not stated),1%,2%,1%,>57,-5%,-19%
Nc1ccc(-c2ccc3ccccc3n2)cc1,nt,25µM*,-19%,nt,-9%,-4%
COC(=O)c1[nH]c2cc(C)ccc2c1NC(=O)CN1CCN(C(=O)c2ccco2)CC1,3%,4µM*,?,>11,-20%,11%
Oc1oc(-c2ccco2)nc1C=Nc1cccc(Cl)c1,-6%[25.5 µM],nt,nt,i,nt,nt
c1ccc(OCc2nc(-c3ccccc3)no2)cc1,-29%,-3%,-2%,>57,0%,39%
CO[C@@H]1C=CO[C@]2(C)Oc3c(C)c(O)c4c(O)c(c(C=NN5CCN(C)CC5)c(O)c4c3C2=O)NC(=O)C(C)=CC=C[C@H](C)[C@H](O)[C@H](C)[C@H](O)[C@H](C)[C@H](OC(C)=O)[C@H]1C,2%[25.5 µM],-5%[25.6 µM],4%[25.6 µM],nt,-4%[25.6 µM],?
Cc1ccc2nc(-c3ccc(NC(=O)c4ccc(N)cc4)c(S(=O)(=O)O)c3)sc2c1,-29%[11.4 µM],3.2µM*,2.5µM*,nt,11%[11.4 µM],26%[11.5 µM]
CN(C)c1ncc2nc(-c3cccc(C#N)c3)c(=O)n(CCC#N)c2n1,2%[11.4 µM],?,7%,nt,8%,-13%
O=C(Cc1c(O)c2ccccc2[nH]c1=O)NCc1ccc(F)cc1,-1%,32µM*,7%,>57,4%,-1%
O=C(Nc1cnn(C23CC4CC(CC(C4)C2)C3)c1)c1cnn2cccnc12,2.5µM*,2%,-3%,?,9%,-25%
C=CCCC/C=C(/C)C(OCc1ccc(OC)cc1)C(CC/C=C(\C)C(N)=O)OC (configuration not stated),nt,6%[11.4 µM],0%[11.4 µM],nt,0%[11.4 µM],14%[11.5 µM]
CC(=O)Nc1ccc2nc(-c3cccs3)[nH]c2c1,16µM*,16µM*,428%[11.4 µM],nt,0%[11.4 µM],-2%
CO[C@H]1COC(=O)[C@H](C)COC(=O)C/C=C\[C@@H](C)[C@H](OC)COC(=O)C/C=C\[C@@H]1C,2%[11.4 µM],4%[11.4 µM],-7%[11.4 µM],nt,18%[11.4 µM],5%[11.5 µM]
CCCN(CCC)CCCNC(=O)c1cc2c(=O)n(C)c3ccccc3c2n1C,-2%,32µM*,15%,nt,-3%,1%
COc1cc(CNc2ccc3[nH]c(=O)[nH]c3c2)ccc1OCC(=O)NC(C)(C)C,-3%,?,-6%,nt,25µM*,?
COc1cc2c(cc1OC)-c1cc(NC3CCCC3)nc(=O)n1CC2,-1%,25µM*,?,>57,-11%,?
SMILES,FLuc inh,HSD17B inhib,HADH2 inhib,PK Bst,ALOX15 inhib,ERK AVP inh
Cc1ccc(CNc2oc(-c3cccs3)nc2C#N)cc1,2%,25µM*,93%,>11,-25%,?
C[N+](C)(C)[C@@H](C1=CCCC1=O)c1ccccc1,5%[11.4 µM],-8%[11.4 µM],-3%[11.4 µM],nt,1%[11.4 µM],-11%[11.5 µM]
O=C(Nc1cccnc1)c1ccccc1F,-1%,4%,3%,nt,2%,22%
O=c1cc(-c2ccc(O)cc2)oc2cc(O)cc(O)c12,?,?,0.4µM*!,nt,5µM*!,?
CC(C)Cc1cc(-c2ccco2)c(C#N)c(N)n1,0%,3.2µM*,?,nt,1%,-18%
CCCCN(C)Cc1c(C)[nH]c2ccc(OCC)cc2c1=O,2%,25µM*,36%,nt,-6%,13%
CCn1c(C)nc2cc(-c3nc4n(n3)Cc3ccccc3-4)ccc21,0.05µM*,25µM*,10%,0.095*,9%,5%
NCCNc1ncnc2ccc(Cl)cc12,2%[11.4 µM],-3%[11.4 µM],-9%[11.4 µM],nt,-3%[11.4 µM],-6%[11.5 µM]
COc1cc(OC)cc(C(=O)N(Cc2cc3cc(C)ccc3[nH]c2=O)C(C)C)c1,-2%,?,1%,>57,-23%,-13%
C=CS(=O)(=O)c1ccc(Oc2ccc(S(=O)(=O)C=C)cc2)cc1,-3%,-7%,2µM*,>57,-3%,2.5µM*
COc1ccc2nc(N3CCCC3)c(C#N)cc2c1,-11%,-16%,7%,>57,?,76%
COCCCNC(=O)CSC1=Nc2ccccc2C2=NC(Cc3c[nH]c4ccccc34)C(=O)N12 (configuration not stated),2%,6%,-2%,>57,2%,-2%
COc1ccc2c(c1)O[C@@H]1c3ccc(OC)cc3OCC21 (some centres not stated),nt,4%,nt,nt,1%,5%
COc1ccc(NC(=O)N2CC[C@@]3(CCCN(C(=O)c4ccncc4)C3)C2)cc1,1%[11.4 µM],2%,16%,nt,-4%,12%
NC(=O)SCC(=O)Nc1ccc2ncccc2c1,-1%[11.4 µM],-2%[11.4 µM],?,nt,18%[11.4 µM],14%[11.5 µM]
Cn1c(NC(=O)c2ccccc2Br)cc(=O)n(C)c1=O,1%,-13%,-19%,nt,25µM*,nt
Oc1ccc(C(c2nnnn2C2CCCC2)N2CCc3ccccc3C2)cc1 (configuration not stated),0%,32µM*,?,>57,?,19%
CC(=O)Nc1ccc(N/C=C/C(=O)C(C)(C)C)cc1,-5%,-7%,?,nt,-1%,-7%
